# Structures can show the parent of a compound that is named as a salt.
# How the values were obtained:
# Conditions in all cases: compound concentration in added solution (µM; 5 µl added to 20 µl cells): 10; 18 h
# [1] = system: A431; assay: LBPA endosome anti-LBPA integrated intensity (sum per cell), Z-score; higher = more LBPA staining
# Procedure, shortened: (§1)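 Duplicate 384-well imaging plates were prepared with 5 µl of 10 µM compound solution per well, and 3,500 HeLa MZ or A431 cells in 20 µl were added on top. Following 18 h of incubation and fixation in 4% PFA, cells received 6C4 anti-LBPA antibody, filipin, propidium iodide and CellTracker green. Four images per well at 20× were segmented in MetaXpress to yield per-cell integrated LBPA or filipin intensity, whole-cell or within LBPA endosomes. These intensities are reported as Z-scores normalised in AcuityXpress.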
# [2] = system: HeLa MZ; assay: as above
# Procedure, shortened: as §1
# [3] = system: A431; assay: whole-cell filipin (free cholesterol) integrated intensity, Z-score; higher = more cholesterol staining
# Procedure, shortened: as §1
# [4] = system: HeLa MZ; assay: as above
# Procedure, shortened: as §1
# [5] = system: A431; assay: filipin (cholesterol) integrated intensity within LBPA endosomes, Z-score; higher = more cholesterol in LBPA endosomes
# Procedure, shortened: as §1
# [6] = system: HeLa MZ; assay: as above
# Procedure, shortened: as §1
SMILES,LBPA endosome anti-LBPA integrated intensity (z-score) [1],LBPA endosome anti-LBPA integrated intensity (z-score) [2],whole-cell filipin (z-score) [3],whole-cell filipin (z-score) [4],filipin (z-score) [5],filipin (z-score) [6]
CCCCC(=O)O[C@H]1CC[C@H]2[C@@H]3CCc4cc(O)ccc4[C@H]3CC[C@]12C [Estradiol Valerate],-0.347,-0.788,0.103,0.191,-0.224,-0.226
CN(C)CCC=C1c2ccccc2C=Cc2ccccc21 [Cyclobenzaprine hydrochloride],2.59,2.51,1.71,0.233,2.57,2.22
COC(=O)CCc1ccc(OCC(O)CNC(C)C)cc1 (stereo unspecified) [Esmolol hydrochloride],-0.258,-0.524,-0.179,0.319,-0.36,-0.273
CNNCc1ccc(C(=O)NC(C)C)cc1 [Procarbazine hydrochloride],-0.593,-1.08,-0.286,-0.325,-0.487,-0.664
O=C(C1CCCCC1)N1CC(=O)N2CCc3ccccc3C2C1 (stereo unspecified) [Praziquantel],-0.253,-0.0737,-0.0988,0.0128,-0.417,-0.225
CCN1CCN(C(=O)N[C@@H](C(=O)N[C@@H]2C(=O)N3C(C(=O)O)=C(CSc4nnnn4C)CS[C@H]23)c2ccc(O)cc2)C(=O)C1=O [Cefoperazone dihydrate],-0.512,-0.941,-0.712,-0.226,-0.522,-0.518
O=C1Nc2ccc(Cl)cc2[C@@](C#CC2CC2)(C(F)(F)F)O1 [Efavirenz],-0.71,-0.896,-0.938,-0.668,-0.569,-0.836
"Cc1cn([C@H]2C[C@H](N=[N+]=[N-])[C@@H](CO)O2)c(=O)[nH]c1=O [Zidovudine, AZT]",-0.815,-0.853,-0.904,0.114,-0.643,-0.555
NCCNCCNCCNCCN [Tetraethylenepentamine pentahydrochloride],-0.276,-0.00928,0.0109,0.146,-0.392,-0.197
CC(C)(O/N=C(\C(=O)N[C@@H]1C(=O)N2C(C(=O)[O-])=C(C[n+]3ccccc3)CS[C@H]12)c1csc(N)n1)C(=O)O [Ceftazidime pentahydrate],-0.536,-0.783,-0.451,-0.099,-0.531,-0.437
CCCCC1C(=O)N(c2ccccc2)N(c2ccc(O)cc2)C1=O (stereo unspecified) [Oxyphenbutazone],-0.518,-0.9,0.131,0.127,-0.41,-0.527
CCOC(=O)[C@H](CCc1ccccc1)N[C@@H](C)C(=O)N1Cc2ccccc2C[C@H]1C(=O)O [Quinapril HCl],-0.508,-0.151,-0.267,-0.543,-0.453,-0.577
CCOc1ccc(NC(C)=O)cc1 [Phenacetin],-0.594,-0.322,-0.814,-0.392,-0.555,-0.582
CN(C/C=C/c1ccccc1)Cc1cccc2ccccc12 [Naftifine hydrochloride],-0.115,-0.525,0.224,-0.277,-0.136,-0.339
CCCC(C(=O)OCCN(CC)CC)(c1ccccc1)c1ccccc1 [Proadifen hydrochloride],2.78,2.82,2.1,-0.192,2.21,1.12
COc1ccccc1OCC(O)COC(N)=O (stereo unspecified) [Methocarbamol],-0.567,-0.641,-0.741,-0.777,-0.492,-0.501
CN(C)CCn1nnnc1SCC1=C(C(=O)O)N2C(=O)[C@@H](NC(=O)Cc3csc(N)n3)[C@H]2SC1 [Cefotiam hydrochloride],-0.662,-1.47,-0.797,-1.09,-0.548,-0.711
N=C(N)N/N=C/c1c(Cl)cccc1Cl [Guanabenz acetate],2.17,0.543,1.23,-0.116,1.62,0.458
O=C(c1ccccc1)c1ccc2n1CCC2C(=O)O (stereo unspecified) [Ketorolac tromethamine],-0.483,0.0549,-0.702,-0.443,-0.478,-0.538
Oc1ncnc2[nH]ncc12 [Allopurinol],-0.351,0.486,-0.157,-0.285,-0.415,-0.506
CC(=O)Oc1ccc(C(c2ccc(OC(C)=O)cc2)c2ccccn2)cc1 [Bisacodyl],-0.461,0.379,-0.546,0.375,-0.421,-0.162
CCc1nc(N)nc(N)c1-c1ccc(Cl)cc1 [Pyrimethamine],0.585,0.917,0.585,-0.093,-0.133,-0.422
CCN(CC)CCCC(C)Nc1ccnc2cc(Cl)ccc12 (stereo unspecified) [Chloroquine diphosphate],3.38,2.38,0.0406,0.105,0.896,1.26
CC(C)NCC(O)COc1cccc2[nH]ccc12 (stereo unspecified) [Pindolol],-0.195,-0.563,-0.497,-0.0997,-0.329,-0.129
CC(C)NCC(O)COc1ccc(COCCOC(C)C)cc1 (stereo unspecified) [Bisoprolol fumarate],0.695,0.146,-0.603,0.308,-0.0123,-0.0431
CC(C)(S)[C@@H](N)C(=O)O [Penicillamine],-0.535,-0.589,-0.551,-0.607,-0.469,-0.553
